SKKanGAS inh = S. pyogenes SKKanGAS growth inhibitors in kanamycin, primary screen, streptokinase expression inhibitor project, SKKanGAS strain, BacTiter-Glo luminescence. 6 h. inhibition, % at 7.5 µM. 300,000 compounds, 1.3% hits. AID 1662, 2009;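 active means mean replicate score, as percent of positive control median, at least 50; inconclusive means mean below 50 but one replicate at or above 50; inactive means mean and every replicate below 50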;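 further: strain carries kanamycin resistance gene driven by streptokinase promoter and grows in 40 µg/ml kanamycin; loss of luminescence reflects streptokinase promoter inhibition or plain growth inhibition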
Platelet DG rel = inhibitors of platelet dense granule secretion, primary screen, cell-based, MLPCN, human platelets; human platelet-rich plasma, SFLLRN dense granule ATP release, luminescence; inhibition, %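 (compounds screened at 7.5 µM in platelet-rich plasma)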; 300,000 compounds, 0.22% hits; AID 1663, 2009;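 active means mean replicate score, as percent of positive control, at or above 50; inconclusive means mean below 50 but at least one replicate at or above 50; inactive means mean and every replicate below 50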
Rtt109 HAT inh = inhibitors of C. albicans Rtt109/Vps75 HAT, primary screen, biochemical, ThioGlo CoA-SH fluorescence, plate reader. 330,000 compounds, 0.16% hits. inhibition, % at 34.9 µM. Histone acetyltransferase RTT109 (Candida albicans (strain SC5314 / ATCC MYA-2876)), …. AID 540336, 2011. purified Rtt109/Vps75, 4 h;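 active means inhibition of at least 50% in every replicate; inconclusive means best replicate reaches 50% inhibition but some replicates fall short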
Target sequence (Q5AAJ8 whole entry, looked up): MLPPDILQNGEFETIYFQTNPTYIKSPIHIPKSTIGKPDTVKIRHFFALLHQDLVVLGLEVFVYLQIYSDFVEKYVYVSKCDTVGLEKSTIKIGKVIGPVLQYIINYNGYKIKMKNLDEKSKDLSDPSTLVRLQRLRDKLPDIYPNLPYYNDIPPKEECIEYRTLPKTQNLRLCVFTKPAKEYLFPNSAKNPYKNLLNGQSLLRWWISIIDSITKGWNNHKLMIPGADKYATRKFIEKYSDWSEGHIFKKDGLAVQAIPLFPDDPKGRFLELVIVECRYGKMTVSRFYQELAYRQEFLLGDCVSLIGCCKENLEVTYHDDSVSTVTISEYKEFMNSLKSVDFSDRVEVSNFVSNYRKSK
TPT1 inh = Candida albicans TPT1 enzyme inhibitors, primary screen, biochemical, fluorescence polarization; tRNA 2'-phosphotransferase TPT1 (Candida albicans SC5314); recombinant caTPT1, FP RNA substrate dephosphorylation; inhibition, % at 5 µM; 300,000 compounds, 0.81% hits; AID 1962, 2009;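 active means inhibition above the mean of all tested compounds plus 3 SD, set per screening campaign, cut at about 24% in these data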
PHOSPHO1 inh = PubChem AID 1565 | recombinant PHOSPHO1, absorbance phosphatase assay | Phosphoethanolamine/phosphocholine phosphatase (Homo sapiens), Q8TCT1 | inhibition, % at 13.3 µM | 290,000 compounds, 1.1% hits; in the data active means inhibition above about 60%
Target sequence (Q8TCT1 whole entry, looked up): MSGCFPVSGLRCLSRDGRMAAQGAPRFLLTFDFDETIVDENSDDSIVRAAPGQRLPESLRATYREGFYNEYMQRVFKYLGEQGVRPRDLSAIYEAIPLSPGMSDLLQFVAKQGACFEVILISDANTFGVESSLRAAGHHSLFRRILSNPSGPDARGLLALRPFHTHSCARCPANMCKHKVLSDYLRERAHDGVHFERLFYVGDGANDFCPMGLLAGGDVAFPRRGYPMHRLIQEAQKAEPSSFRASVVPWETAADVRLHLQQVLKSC
WT yeast gro inh = growth inhibition of WT strain, primary screen, mitochondrial fusion inhibitor project, WT and mutant strains, chemical genetic | mitochondrial fusion phenotypic screen | inhibition, % at 10 µM | 190,000 compounds, 2.1% hits | AID 1362, 2008; in the data active means inhibition above about 58%; tested in S. cerevisiae
Hits are given with their value; . = inactive; ? = inconclusive; / = no result given. A selection: hits, their analogues and other compounds. The true share with any hit is near 3.9%.

SMILES	SKKanGAS inh	Platelet DG rel	Rtt109 HAT inh	TPT1 inh	PHOSPHO1 inh	WT yeast gro inh
Cc1cc(C(F)(F)F)nn1Cc1n[nH]c(=S)n1Cc1ccccc1	.	.	.	.	.	.
O=C(NCCCNC(=O)c1ccc(-c2cc(Cl)ccc2Cl)o1)c1cnccn1	.	.	.	.	.	/
O=C(c1cnc(-c2ccccc2)s1)c1ccc(Cl)cc1Cl	57	.	.	.	.	64
Cc1ccc(-n2cc(-c3ccccc3)c3c(N4CCOCC4)ncnc32)cc1	.	.	.	/	.	71
Cc1ccc2[nH]c(C(=O)N/N=C/c3ccccc3C(=O)O)c(-c3ccccc3)c2c1	.	.	.	.	.	/
Cc1cccc2nc(COc3ccc4ccccc4c3Br)cn12	63.9	.	/	.	.	/
CCN(CC)CCn1c(=S)[nH]c2ccc(Cl)cc2c1=O	.	.	.	.	78	.
Cc1c(Cl)cccc1NC(=S)NCCc1ccc(C(F)(F)F)cc1	.	.	.	.	.	81.2
Cc1cc(OC(C)C(=O)NCc2cccnc2)c2c(C)cc(=O)oc2c1 (stereo not drawn)	.	.	.	.	.	/
COc1cc(C(Nc2ccccn2)c2ccc3ccc(C)nc3c2O)cc(OC)c1O (stereo not drawn)	.	.	.	.	72.9	/
Cc1c(NC(=O)Nc2cccc(C(F)(F)F)c2)c(=O)n(-c2ccccc2)n1C	.	.	.	.	66	/
CCOC(=O)c1c(NC(=O)c2cccs2)sc2c1CCN(C(=O)OCC)C2	54	.	.	.	.	63
CCN1C(=O)c2cccc3c(NC(=O)c4ccccc4)ccc1c23	.	.	.	.	.	.
O=C(COC(=O)Cc1ccccc1[N+](=O)[O-])Nc1nnc(-c2ccccc2)o1	.	.	56	.	/	/
O=C(CSc1nnc(NC(=O)C2CC(=O)N(c3ccc(F)cc3)C2)s1)NCc1ccco1 (stereo not drawn)	54	.	.	.	.	/
O=C(Nc1cccc(S(=O)(=O)N2CCCCC2)c1)Nc1ccc(Cl)cc1Cl	.	.	.	.	.	81.7
COc1cc(OC)cc(C(=O)NC2CC3CCC(C2)N3C)c1 (stereo not drawn)	/	/	.	/	/	/
COc1cc(OC)c(OC)cc1CNC(=O)c1cc(S(=O)(=O)N2CCOCC2)ccc1F	/	/	.	/	/	/
C/C(CCc1ccccc1)=N\NC(=S)NCCc1ccccc1	.	.	.	.	.	/
CCOC(=O)c1cnc(-c2ccccc2)nc1-c1ccccc1	.	.	.	.	.	65
CCCCCCc1cc2cc(C(=O)Nc3ccc(OC)cc3)c(=O)oc2cc1O	.	.	.	.	.	.
CC(O)CNc1nc2sc3c(c2c(=O)n1CCc1ccccc1)CCCCC3 (stereo not drawn)	.	.	/	.	.	74.5
Cn1c(-c2ccc(N)cc2)nc2ccccc21	/	/	.	.	.	.
COc1ccccc1N(C(=O)c1snc(C(N)=O)c1N)C(C(=O)NC1CCCCC1)c1cccc(OC)c1OC (stereo not drawn)	.	.	53.3	.	.	/
COc1cc(-c2nc3ccc4ccccc4c3c3c2CCC3)cc(OC)c1OC	.	.	.	.	.	.
SMILES	SKKanGAS inh	Platelet DG rel	Rtt109 HAT inh	TPT1 inh	PHOSPHO1 inh	WT yeast gro inh
C[C@@H](C(=O)Nc1cc(C(F)(F)F)ccc1N1CCOCC1)N1C(=O)C2CC=CCC2C1=O (stereo partly drawn)	/	/	.	/	/	/
COc1ccc(-n2nc3c(c2NC(=O)COc2cccc(OC)c2)CS(=O)(=O)C3)cc1	.	.	.	.	.	/
COc1cc(OC)cc(C(=O)NC(=S)NNC(=O)Cc2cccs2)c1	69.6	.	.	.	.	.
Oc1ccc(NC(=S)N=Nc2c(O)[nH]c3ccccc23)cc1	.	.	.	.	.	.
CC1CCCCC1NC(=O)CCCCCn1c(=S)[nH]c2ccccc2c1=O (stereo not drawn)	.	.	.	.	63	.
O=C1CCC(C(=O)Nc2ccc([N+](=O)[O-])cc2)N1 (stereo not drawn)	/	/	.	/	/	/
O=C(O)/C=C/C(=O)c1ccc2c(c1)CCc1ccccc1-2	.	.	144	.	/	/
CCN(CC)S(=O)(=O)c1cc(NC(=O)COC(=O)CCc2nc3ccccc3s2)ccc1C	.	.	.	.	.	.
O=C(N=Nc1c(O)[nH]c2ccc(Br)cc12)c1ccccc1-n1cccc1	.	.	.	.	.	83
CC(=O)OCC1=C(C(=O)O)N2C(=O)[C@@H](NC(=O)CSc3ccncc3)[C@H]2SC1	/	/	.	/	/	/
CCN(CC(=O)Nc1ccccc1C(F)(F)F)C(=O)/C=C/c1ccc(Cl)c([N+](=O)[O-])c1	.	.	.	.	/	/
Cn1c(=O)c2c(SCC(=O)N3CCC(Cc4ccccc4)CC3)nc(C3CC3)nc2n(C)c1=O	/	/	/	/	/	.
COC(=O)N/N=C(\C)c1ccc(Br)cc1	.	.	.	.	.	.
O=C(NC1CCOc2ccccc21)c1ccccn1 (stereo not drawn)	.	.	.	.	.	/
CC(C)(C)c1cc(NCCCn2ccnc2)n2ncc(-c3ccc(Cl)cc3)c2n1	105.8	.	.	.	.	.
COc1ccc2ccc3c(c2c1)N=CC1(O3)N(C)c2ccccc2C1(C)C (stereo not drawn)	93	.	.	.	.	78
Cc1cccc(C(=O)NCC(=O)N2CCOCC2)c1	50.8	.	.	.	.	/
Cc1cccc(-c2ncc(CN3CCCC(CO)(Cc4cccc(Cl)c4)C3)cn2)c1 (stereo not drawn)	.	.	.	.	.	62.6
CC1(C2CCCC2)NC(=O)NC1=O (stereo not drawn)	/	/	.	/	/	/
CC(=O)c1ccc(NC(=O)CN2CCCC2)cc1	.	.	.	.	/	/
Cc1ccccc1C(=O)NC1CC2CCCC(C1)N2C(=O)Nc1ccccc1 (stereo not drawn)	.	.	.	.	.	/
CSC(=S)N/N=C(\C)c1ccc(Br)cc1	.	.	.	.	.	68
COc1ccc(CC(=O)NC(=S)NNC(=O)COc2c(C)cccc2C)cc1	97	.	.	.	.	.
O=C(COc1cc(F)ccc1[N+](=O)[O-])NCCN1C(=O)CSC1=O	/	/	.	/	/	/
CCOC(=O)CCC(NC(=O)c1ccccc1C(=O)NC(CCC(=O)OCC)C(=O)OCC)C(=O)OCC (stereo not drawn)	.	.	.	.	65	.
Nc1ncnc2c1ncn2[C@@H]1O[C@H](CNCc2cccc(C#Cc3ccccc3)c2)[C@@H](O)[C@H]1O	/	/	.	/	/	/
COc1ccc(N2C(=O)/C(=C/c3cccs3)NC2=S)cc1	.	.	.	.	75	.
Oc1[nH]c2ccc(Br)cc2c1N=NC(=S)Nc1ccc(F)cc1	109	.	.	.	.	/

Screens from PubChem BioAssay.
